Broadly, the inhibition is the change of the read-out against control, counted positive when it falls.

The source of these data is PubChem BioAssay.

Experiment [1] in a line: sensitizers of A549 cells to miR-34 induction, primary screen, imaging, A549 dox-inducible miR-34, nuclei and caspase counts (AID 1347080;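 active means compounds whose cell count with miR-34 switched on is under 0.7 times the count with it off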). The settings on record: A549 miR-34 inducible, Hoechst nuclei count, 48 h.
The nature of experiment [2]: SU-DIPG-XXV glioma cell viability, MIPE5.0 library, qHTS (AID 1347068; cut-off not given, nearly all actives have IC50 up to about 30 µM). (In general: In qHTS, concentration-response curves come from the screen itself.)
Experiment [3] in a line: LFS_MB_P medulloblastoma growth inhibition, cell-based, chromothripsis tumors, cisplatin or BGB combos (AID 1671449).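 Further: cells exposed for 96 hours; 0% = vehicle DMSO and 100% = killing by high DMSO.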 The conditions noted are these: LFS_MB_P medulloblastoma cells.
Experiment [4] in a line: HDN33 neuroblastoma growth inhibition, cell-based, chromothripsis tumors, cisplatin or BGB combos (AID 1671450).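 Further: cells exposed to compound for four days; 0% = vehicle DMSO and 100% = cell killing by high DMSO.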 The conditions noted are these: HDN33 neuroblastoma cells, stronger effect = higher value.
A short description of experiment [5]: ICB984 medulloblastoma cell growth inhibition, synergistic combos for chromothripsis tumors, cisplatin or BGB combos (AID 1671451; call rule not given here;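 further: cells exposed for 96 hours before readout; 0% = vehicle DMSO and 100% = killing by high DMSO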). The conditions noted are these: ICB984 medulloblastoma cells, drug combinations, stronger effect = higher value.
The nature of experiment [6]: LFS_MB_1R medulloblastoma cell growth inhibition, synergistic combos for chromothripsis tumors, cisplatin or BGB combos (AID 1671452).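 Further: cells exposed for 96 hours before readout.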 The conditions noted are these: LFS_MB_1R medulloblastoma cells, stronger effect = higher value.
Experiment [7] can be described thus: HTB85 osteosarcoma cell growth inhibition, synergistic combos for chromothripsis tumors, BGB or cisplatin IC20 combos (AID 1671453).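 Further: cells exposed for 96 hours before readout; 0% = vehicle DMSO and 100% = high DMSO killing control.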 The conditions noted are these: HTB85 osteosarcoma cells, drug combinations, stronger effect = higher value.
The nature of experiment [8]: CRL2098 osteosarcoma cell growth inhibition, synergistic combos for chromothripsis tumors, BGB or cisplatin IC20 combos (AID 1671454).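 Further: cells exposed for 96 h before readout; 0% = vehicle DMSO and 100% = killing by high DMSO.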 The settings on record: CRL2098 osteosarcoma cells, drug combinations, stronger effect = higher value.
Experiment [9] is described as follows: HD-MB03 medulloblastoma cell growth inhibition, synergistic combos for chromothripsis tumors, BGB or cisplatin IC20 combos (AID 1671455; in the data active means inhibition above about 83%;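 further: 0% = vehicle DMSO and 100% = high DMSO as cytotoxic control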). The settings on record: HD-MB03 medulloblastoma cells, stronger effect = higher value.
Experiment [10] is described as follows: UWB1.289 ovarian carcinoma cell growth inhibition, synergistic combos for chromothripsis tumors, BGB or cisplatin combos (AID 1671456).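 Further: cells exposed to compound for four days; 0% = vehicle DMSO and 100% = killing by high DMSO.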 The settings on record: UWB1.289 ovarian carcinoma cells, stronger effect = higher value.
Experiment [11] can be described thus: LFS_MB_2R medulloblastoma cell growth inhibition, synergistic combos for chromothripsis tumors, cisplatin combos (AID 1671457).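 Further: cells exposed to compound for four days before readout.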 The conditions noted are these: LFS_MB_2R medulloblastoma cells, stronger effect = higher value.
The nature of experiment [12]: MDA-MB-436 breast carcinoma cell growth inhibition, synergistic combos for chromothripsis tumors, BGB or cisplatin combos (AID 1671458; call rule not given here;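 further: cells exposed for 96 hours; 0% = vehicle DMSO and 100% = killing by high DMSO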). The settings on record: MDA-MB-436 breast carcinoma growth inhibition, drug combinations, stronger effect = higher value.
Experiment [13] can be described thus: UWB1.289_BRCA1 ovarian cancer growth, cell-based, BGB or cisplatin combinations (AID 1671459). The conditions noted are these: UWB1.289 BRCA1 ovarian carcinoma, drug combinations, stronger effect = higher value.
A short description of experiment [14]: human astrocyte viability loss, single and combined drugs, cytotoxicity control for chromothriptic childhood tumor combination screen, cell-based, BGB or cisplatin IC20 combos (AID 1671460).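 Further: cells exposed to compounds for 96 hours before viability readout; 0% = vehicle and 100% = killing control.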 The settings on record: Human astrocytes, drug combinations, stronger effect = higher value.
Experiment [15] can be described thus: growth inhibition of BT084 medulloblastoma cells, cell-based, ICGC_MB145, cisplatin and BGB IC40 combos (AID 1671461).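 Further: cells exposed to drugs for 96 hours; 0% = vehicle DMSO and 100% = high DMSO full killing control.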 The settings on record: drug combinations, stronger effect = higher value.
Experiment [16] can be described thus: growth inhibition of RCMB18 medulloblastoma cells, cell-based, cisplatin and BGB IC40 combos (AID 1671462).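 Further: cells exposed to compound for four days.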 The settings on record: stronger effect = higher value.
Experiment [17] is described as follows: growth inhibition of CRL1545 osteosarcoma cells, cell-based, cisplatin and BGB IC20 combos (AID 1671464).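 Further: cells exposed to compound for 96 hours before readout; 0% = vehicle DMSO and 100% = high DMSO killing control.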 The settings on record: stronger effect = higher value.
Setting [18] is: stronger effect = lower value, cell number ratio, induced over uninduced.
The mark [19] stands for this setting: measured here: relative caspase fold change +Dox/-Dox.
Setting [20] is: measured here: total cells with miR-34 induction, stronger effect = lower value.
[21] abbreviates: measured here: total cells without miR-34 induction.
Setting [22] is: measured here: combination with BGB IC40, at 0.05 µM.
Where [23] appears, read: measured here: with BGB IC20 combination, at 0.5 µM.
The mark [24] stands for this setting: measured here: with cisplatin IC20 combination, at 0.5 µM.
Setting [25] is: measured here: combination with cisplatin, at 0.5 µM.
Where [26] appears, read: measured here: combination with cisplatin, at 5 µM.

Several values for one entry are separate records, joined by “and”; a condition that tells them apart may be missing. Equal values may be shown once. Inconclusive results are not listed. Activity calls are given as the source filed them. Unless noted, no stated cut-off is given here; in the data, active means inhibition above about 80%; inactive means the rest.

On to `CCCCCCCCCCCCCCCCOC[C@@H](CO)SC(C)=O`, for which the values for the fold change in experiment [1] (setting [18]) and in experiment [1] (setting [19]) were 1.02 (inactive) and 0.6, respectively. Further, the cell count in [1] (setting [20]) is 5400; in experiment [1] (setting [21]), 5270.
Turning to `O=C(Nc1cccc(C(F)(F)F)c1)c1cccc2cc(Oc3cc(CO)ncn3)ccc12`, the compound was classed as inactive in [2].
Turning to `CCCCCC#CCC#CCCCCCCCC(=O)O`, the fold change in experiment [1] (setting [18]) was 0.999 (inactive); in experiment [1] (setting [19]) it was 0.839. Further, the cell count in [1] (setting [20]) is 6260; in experiment [1] (setting [21]) it was 6270.
Take `CC=CCC(C)C(O)C1C(=O)NC(CC)C(=O)N(C)CC(=O)N(C)C(CC(C)C)C(=O)NC(C(C)C)C(=O)N(C)C(CC(C)C)C(=O)NC(C)C(=O)NC(C)C(=O)N(C)C(CC(C)C)C(=O)N(C)C(CC(C)C)C(=O)N(C)C(C(C)C)C(=O)N1C` (centres undefined): the fold change in [1] (setting [18]) is 1.07 (inactive) and 0.992 (inactive); in [1] (setting [19]), 0.343 and 1.41.
Take `CC(C)(C)S(=O)(=O)c1ccc2nccc(Nc3n[nH]c4ccc(F)cc34)c2c1`: in [2], the result was inactive.
`CS(=O)(=O)c1ccc(-c2nnc(/C=C/c3nnc(-c4ccc(C#N)cc4)o3)n2-c2ccccc2Cl)nc1`: the result in [2] was inactive. In addition, the inhibition was 1.48% (inactive) in experiment [3] (at 0.5 µM, stronger effect = higher value); 2.99% in experiment [3] (measured here: combination with BGB IC20, at 0.005 µM); 6.48% in experiment [3] (measured here: combination with BGB IC40, at 0.005 µM); 30.7% in [3] (setting [22]); -5.01% in experiment [3] (measured here: combination with cisplatin, at 0.5 µM, stronger effect = higher value); -36.6% in [3] (measured here: combination with cisplatin, at 5 µM, stronger effect = higher value). In addition, the inhibition is 21% in [4] (BGB combo, at 5 µM); 30.9% (inactive) in experiment [4] (at 0.5 µM); 23.5% in [4] (cisplatin combo, at 5 µM); 33.7% in [4] (setting [23]); 23.2% in experiment [4] (setting [24]); 31.3% in experiment [4] (single agent, at 5 µM). For the same compound, the inhibition in [5] (BGB IC20 combo, at 0.005 µM) is -3.28%; in experiment [5] (BGB IC40 combo, at 0.005 µM), -14.7%; in experiment [5] (BGB IC40 combo, at 0.05 µM), -5.67%; in experiment [5] (at 0.5 µM) it was -26.5% (inactive); in experiment [5] (cisplatin combo, at 0.05 µM), -9.85%; in experiment [5] (cisplatin combo, at 0.5 µM), -33.8%. In addition, the inhibition in experiment [5] (cisplatin combo, at 5 µM) is -19.1%; in [5] (measured here: 5 uM single agent, at 5 µM), -5.85%; in experiment [6] (at 0.5 µM) it was -3.64% (inactive); in experiment [6] (setting [22]), 0.706%; in [6] (setting [25]) it was -21.2%; in experiment [6] (setting [26]), -35.8%. Besides, the inhibition is 15.7% (inactive) in experiment [7] (at 0.5 µM); 7.63% in experiment [7] (measured here: with BGB IC20, at 0.5 µM); -0.396% in [7] (measured here: with BGB IC20, at 5 µM); 4.78% in experiment [7] (measured here: with cisplatin IC20, at 0.5 µM); 9.69% in experiment [7] (measured here: with cisplatin IC20, at 5 µM); 38.8% in experiment [7] (single agent, at 5 µM). Further, the inhibition in experiment [8] (at 0.5 µM) is 7.89% (inactive); in experiment [8] (measured here: combination with BGB at IC20, at 0.5 µM) it was 3.4%; in experiment [8] (measured here: combination with cisplatin at IC20, at 0.5 µM), 15.6%; in experiment [9] (at 0.5 µM) it was 11.5% (inactive); in experiment [9] (measured here: combo with BGB at IC20, at 0.5 µM), 0.481%; in [9] (measured here: combo with cisplatin at IC20, at 0.5 µM) it was 19.9%. Besides, the inhibition in experiment [10] (at 0.5 µM) is 15.3% (inactive); in experiment [10] (measured here: inhibition with BGB combination, at 0.05 µM) it was 0.045%; in [10] (measured here: inhibition with cisplatin combination, at 0.05 µM), 15.1%; in experiment [11] (at 0.5 µM), -0.5% (inactive); in [11] (setting [25]) it was 14.1%; in experiment [11] (setting [26]) it was -1.82%. Further, the inhibition is 7.83% (inactive) in [12] (at 0.5 µM); -1.04% in [12] (measured here: BGB combination, at 0.5 µM); -5.11% in experiment [12] (measured here: BGB combination, at 5 µM); 9.17% in experiment [12] (measured here: cisplatin combination, at 0.5 µM); 11.5% in experiment [12] (measured here: cisplatin combination, at 5 µM); 22.9% in experiment [13] (BGB combination, concentration series, at 5 µM). The inhibition was 12.5% (inactive) in experiment [13] (at 0.5 µM); 17.8% in experiment [13] (cisplatin combination, concentration series, at 5 µM); 40.8% (inactive) in experiment [14] (at 0.5 µM); 29.7% in [14] (measured here: combo with BGB IC20, at 0.5 µM); 52.2% in [14] (measured here: combo with cisplatin IC20, at 0.5 µM); -12.2% (inactive) in experiment [15] (at 0.5 µM). The inhibition is 3.06% in experiment [15] (cisplatin combination, at 0.5 µM); 6.23% in experiment [15] (cisplatin combination, at 5 µM); -3.22% in [15] (measured here: BGB IC40 combination 0.05 uM, at 0.05 µM); -30% in experiment [15] (single agent, at 5 µM); 3.73% (inactive) in experiment [16] (at 0.5 µM); 7.03% in [16] (cisplatin combo, at 5 µM). Besides, the inhibition in [16] (measured here: BGB IC40 combination, at 0.05 µM) is -6.83%; in experiment [16] (setting [25]), 19.3%; in [16] (single agent, at 5 µM) it was -0.278%; in experiment [17] (at 0.5 µM), -40.3% (inactive); in experiment [17] (setting [23]), -43.6%; in experiment [17] (setting [24]), -38.6%. Also, the inhibition was -1.31% in experiment [17] (single agent, at 0.05 µM) and -32.2% in experiment [17] (single agent, at 5 µM).
As to `CCOC(=O)C1=CCCCC1S(=O)(=O)Nc1ccc(F)cc1Cl` (centres undefined), in experiment [2], the compound was classed as inactive.
As for `C/C=C(/C)C(=O)O[C@H]1C(C)=CC23C(=O)C(C=C(CO)[C@@H](O)[C@]12O)[C@H]1[C@@H](C[C@H]3C)C1(C)C` (some centres undefined), in experiment [2], the compound was called inactive.
`C=CC(=O)N[C@H]1CCOC[C@H]1Nc1ncc2cc(-c3c(Cl)c(OC)cc(OC)c3Cl)ccc2n1`: in experiment [2], the outcome was inactive.
